Laboratory results from PubChem BioAssay.
The source made the active and inactive calls. Cut-off read from the data, not from the text of the source: active = nuclear beta-catenin stimulation mostly above about 4.2% (no sharp cut-off); inactive = mostly below about 10%. Positions of bridges follow the written chain, without caps; N, C: chain ends. Non-standard residues stand in square brackets, D forms with d. Residues, ends and D or L forms follow the SMILES beside them. hArg = N=C(N)NCCCC[C@H](N)C(=O)O; Mpa = O=C(O)CCS

assay: stimulators of nuclear beta-catenin in C2C12, primary screen, imaging, WNT3A-conditioned medium, mouse C2C12, NPC library (AID 1117326); details: at 10 µM, active compounds read high; note: reference of the scale not given here

Nuclear beta-catenin stimulation, inactive:
C/C(=C(/OCCOc1ccc(Cl)cc1)c1ccc(Cl)cc1Cl)n1ccnc1 3.9%
Cc1ccc(-c2ccccc2C#N)cc1 1.4%
COc1cc(NS(=O)(=O)c2ccc(N)cc2)nc(C)n1 1.1%
C=C(C)C(=O)OCC(O)CO (centres undefined) 7.5%
CC(C)CCCC(C)CCCC(C)CCCCC(C)CCCC(C)CCCC(C)C (centres undefined) -1.2%
Cc1cc(O)c(C)c(C)c1O 2.1%
Cc1cc(O)c(Cl)c(C)c1Cl 0.8%
C/C=C(/C(=C/C)c1ccc(OC(C)=O)cc1)c1ccc(OC(C)=O)cc1 18.1%
C=CCN1CCc2nc(N)sc2CC1 0.7%
COc1ccccc1OCC1CNC(=O)O1 (centres undefined) -2%
O=P(O)(O)C(O)(Cc1cnc2ccccn12)P(=O)(O)O -0.5%
O=C(O)CNC(=O)c1ccccc1I -0.5%
CC(=O)Nc1ccc(OC(=O)c2ccccc2OC(C)=O)cc1 0.6%
CCN1CCCC1CN (centres undefined) 1.1%
CCOc1ccc(C(=O)OCCN(CC)CC)cc1 -1%
O=C(NCCc1c[nH]c2ccccc12)c1cccnc1 1%
CCC(Cc1c(I)cc(I)c(O)c1I)C(=O)O (centres undefined) 0.6%
CC(O)CCCCn1c(=O)c2c(ncn2C)n(C)c1=O (centres undefined) -0.6%
C[C@]12C=CC(=O)C=C1[C@@H](F)C[C@@H]1[C@@H]2[C@@H](O)C[C@@]2(C)[C@H]1CC[C@]2(O)C(=O)CO -1.5%
NCC(=O)O 2.3%
CCOCCn1c(C2CCN(CCc3ccc(C(C)(C)C(=O)O)cc3)CC2)nc2ccccc21 -0.1%
C[C@H]1C[C@H]2[C@@H]3CCC4=CC(=O)C=C[C@]4(C)[C@@]3(Cl)[C@@H](O)C[C@]2(C)[C@@]1(O)C(=O)CO 0.9%
NC(=O)[C@@H]1CSSCCC(=O)N[C@@H](CCCCN=C(N)N)C(=O)NCC(=O)N[C@@H](CC(=O)O)C(=O)N[C@@H](Cc2c[nH]c3ccccc23)C(=O)N2CCC[C@H]2C(=O)N1 ([Mpa][hArg]GDWPC-NH2; disulfide 1-7) 3.6%
COC(=O)C1=C(C)NC(COC(N)=O)=C(C(=O)OC(C)C)C1c1cccc(Cl)c1Cl (centres undefined) 35.5%
C[N+](C)(CCOc1ccccc1)Cc1cccs1 -0.3%
O=C(O)c1[nH]n(-c2ccc(S(=O)(=O)O)cc2)c(=O)c1N=Nc1ccc(S(=O)(=O)O)cc1 1.7%
c1ccc(OCc2ccc(CCCN3CCOCC3)cc2)cc1 -1%
CCS(=O)(=O)c1ccc(OC)c(C(=O)OC)c1 -0.3%
COC(=O)/C=C(/C)N 0.7%
N#CCC(=O)NN 0.4%
Nc1nc(-c2ccccc2)c(Br)c(=O)[nH]1 3.6%
CCCCCC=CCC=CCCCCCCCC(=O)OCC 1.6%
CCCCCCCC/C=C\CCCCCCCCN -3.5%
C/C(=C(\CCO)SS/C(CCO)=C(\C)N(C=O)Cc1cnc(C)nc1N)N(C=O)Cc1cnc(C)nc1N 0.2%
Cc1onc(-c2c(F)cccc2Cl)c1C(=O)Cl -0.1%
CSCC[C@H](N)C(=O)O 1.9%
CCCCCC(N)=O 1.3%
CCCCCCCCCCCCCCCCCCN(C)C -0.6%
O=C(Cn1ccnc1[N+](=O)[O-])NCc1ccccc1 -0.6%
